Test results as given in paper PMC4552634, “A New Set of Chemical Starting Points with Plasmodium falciparum Transmission-Blocking Potential for Antimalarial Drug Discovery” (PLoS ONE, 2015).
Like-named read-outs stand apart in the source and are kept apart here. About 3,200 (25%) of roughly 13,000 compounds showed an effect of 50% or more. The list shows a part of the results.

Tested on: P. falciparum stage V gametocytes
Design: BacTiter-Glo ATP luminescence viability of purified stage V gametocytes in 384-well plates, per cent inhibition versus DMSO
Settings: 48 h, 5 µM, inhibitor

COc1cccc(CNC[C@@H](O)[C@H](Cc2ccccc2)NC(=O)c2cc3c4c(c2)c(C(C)C)cn4CCS(=O)(=O)N3C)c1 [TCMDC-135536]
% Inhibition: 25%

COc1ccc(-c2cccc(CNCc3ccc(F)cc3)c2)cc1S(=O)(=O)NCCN1CCCC1 [TCMDC-132408]
% Inhibition: 73.1%

Cc1cnc(C(=O)Nc2cccc(-c3cccc(-c4nc5c(C)cccc5[nH]4)c3)c2)cn1 [TCMDC-137030]
% Inhibition: -21.98%

CCCNCc1ccc(-c2ccc(CN(C(=O)c3nn(-c4ccccc4)nc3C)C(C)CN(C)C)cc2)nc1 (stereo not drawn) [TCMDC-141551]
% Inhibition: 64.23%

O=[N+]([O-])c1cccc(CNCC2CCN(Cc3ccc(C(F)(F)F)cc3)CC2)c1 [TCMDC-141209]
% Inhibition: 21.63%

CCc1ccc(C2CCN(CCCCNC(=O)c3ccc(NC(=O)c4ccc(Cl)cc4)cc3)CC2)c(OC(C)=O)c1 [TCMDC-138648]
% Inhibition: 96.99%

COc1ccc(Nc2nc(NC3CCN(Cc4ccccc4)CC3)cc(-c3ccncc3)n2)cc1 [TCMDC-134021]
% Inhibition: -30.5%

Cc1cc(N(C)C)nc(Nc2ccc(NC(=O)c3c(F)cccc3F)cc2)n1 [TCMDC-124977]
% Inhibition: 1.948%

CN(C)c1ccc(NC(=O)Nc2ccnc3ccc(Br)cc23)cc1 [TCMDC-139326]
% Inhibition: -66.68%

NC(N)=NC(=O)Nc1cc(Cl)c(Cl)c(Cl)c1 [TCMDC-137465]
% Inhibition: -8.846%

OCCN1CCN(Cc2ccc(-c3cccc(-c4nc5ccc(C(F)(F)F)cc5[nH]4)c3)cc2)CC1 [TCMDC-133024]
% Inhibition: 24.38%

N#Cc1cccc(/C=C/C(=O)NC2CCC(CCN3CCc4ccc(-c5cnccn5)cc4CC3)CC2)c1 (stereo not drawn) [TCMDC-140238]
% Inhibition: -55.93%

COc1cc2nc(NCc3nc4ccccc4[nH]3)nc(N)c2cc1OC.Cl [TCMDC-131892]
% Inhibition: 36.75%

CCOc1ccccc1CCNCC1CCN(CC2CCCCC2)CC1 [TCMDC-141347]
% Inhibition: 95.36%

CCOc1cc(C)ccc1N1CCN(CCN2CCC(NC(=O)c3ccc(-c4ccc(C#N)cc4)cc3)CC2)CC1 [TCMDC-138866]
% Inhibition: 88.4%

CN(Cc1cccc(O)c1)C1CCN(c2cc(NC(=O)c3ccc(F)cc3)ccn2)CC1 [TCMDC-134965]
% Inhibition: -26.89%

COc1ccc(NC(=O)Nc2ccc(-c3cccc(-c4nc5ccccc5[nH]4)c3)cc2)cc1 [TCMDC-133250]
% Inhibition: -9.476%

CS(=O)(=O)Cc1cccc(Nc2ncc(Cl)c(Nc3cccnc3C(N)=O)n2)c1 [TCMDC-134166]
% Inhibition: -54.44%

Oc1ccccc1CN1CCC2(CCCN(Cc3ccccc3F)C2)C1 (stereo not drawn) [TCMDC-124620]
% Inhibition: 28.07%

CCOc1ccc(-c2nonc2NC(=O)c2ccc(OC(C)C)cc2)cc1OCC [TCMDC-125276]
% Inhibition: 7.159%

CCc1cn2c3c(cc(C(=O)N[C@@H](Cc4ccccc4)[C@H](O)CNCc4ccccc4)cc13)N(C)S(=O)(=O)CC2 [TCMDC-135883]
% Inhibition: 74.56%

COc1ccc(CN2C(=S)N(Cc3ccccc3)C(=O)C2CC(=O)Nc2ccccc2)cc1OC (stereo not drawn) [TCMDC-123874]
% Inhibition: 33.25%

O=C(CN1CCN(C(C(=O)Nc2cc(C(F)(F)F)ccc2Cl)c2ccccc2)CC1)NC1CC1 (stereo not drawn) [TCMDC-125267]
% Inhibition: 8.518%

CCN1CCN(c2cc(C)c3cc(NC(=O)c4cccc(Cl)c4)ccc3n2)CC1 [TCMDC-125580]
% Inhibition: 30.18%

O=C(NCCN1CCCC1)c1ccc(-c2ccc(-c3nc4cc(C(F)(F)F)ccc4[nH]3)s2)cc1 [TCMDC-132315]
% Inhibition: 12.27%

COc1cc(NC(=O)/C=C/c2ccccc2OC(F)(F)F)cc(OCCN2CCN(CCN3CCOCC3)CC2)c1 [TCMDC-140929]
% Inhibition: -8.825%

CN(C)CCCc1cc(NC(=O)Nc2cccc(Cl)c2Cl)ccc1I [TCMDC-139132]
% Inhibition: -49.28%

C=CCc1c(C(=O)NCC23CC4CC(CC(C4)C2)C3)[nH]c2ccccc2c1=O [TCMDC-136371]
% Inhibition: -9.366%

COC(=O)c1cccc(CNCc2cccc(-c3ccc(-c4nc5ccccc5[nH]4)s3)c2)c1.O=C(O)C(F)(F)F [TCMDC-132944]
% Inhibition: -0.1401%

Cc1cc(NCCC(=O)NCCOc2ccccc2)nc(NCCc2ccc(F)cc2)n1 [TCMDC-134865]
% Inhibition: 48.39%

N#Cc1c(N)nc(SCC(=O)Nc2cc(C(F)(F)F)ccc2Cl)c(C#N)c1-c1cccs1 [TCMDC-123750]
% Inhibition: -5.622%

COC(=O)Nc1cc(C(F)(F)F)ccc1N1CCCC(NS(=O)(=O)c2ccc(C(C)(C)C)cc2)C1 (stereo not drawn) [TCMDC-134158]
% Inhibition: -30.72%

CCN(CC)CCCN1CCN(C(=O)c2cccc(-c3noc(C(F)(F)F)n3)c2)CC1 [TCMDC-132421]
% Inhibition: -5.247%

CN1CCCN(Cc2ccc(-c3ccc(NC(=O)c4cccc(Cl)c4)cc3)cc2)CC1 [TCMDC-132591]
% Inhibition: 42.97%

O=C(NC1CCC(CN2CCC(c3c[nH]c4ccccc34)CC2)CC1)c1cc(-c2ccccc2)c(C(F)(F)F)s1 (stereo not drawn) [TCMDC-140356]
% Inhibition: 23.32%

CCCCCCc1ncc(-c2cc3cc(O)c(-c4ccccc4)cc3oc2=O)s1 [TCMDC-124096]
% Inhibition: -4.644%

O=C(CSc1nc2ccccc2c(=O)n1C1CC1)Nc1cc(C(F)(F)F)ccc1Cl [TCMDC-123578]
% Inhibition: -84.13%

O=C(Nc1ccc(-c2csc3nccn23)cc1)c1ccc(Cl)cc1 [TCMDC-137159]
% Inhibition: 11.24%

CCC(CC(NCCCCNC(=O)c1ccc(NC(=O)c2ccc(Cl)cc2)cc1)c1ccccc1)c1ccccc1OC (stereo not drawn) [TCMDC-138580]
% Inhibition (% Inhibition): -0.1612%

Oc1ccc(CCNCc2ccc(OCc3ccccc3)c(OCc3ccccc3)c2)cc1 [TCMDC-131868]
% Inhibition: 6.388%

O=C(Nc1ccc(OC2CCN(Cc3ccc(F)cc3)CC2)cc1)c1cccs1 [TCMDC-133741]
% Inhibition: 27.9%

O=C(Nc1cccc(-c2csc(-c3nc4ccccc4[nH]3)c2)c1)c1cccnc1 [TCMDC-132403]
% Inhibition: 77.71%

COc1ccc(C2C(C(=O)Nc3cc(Cl)c(OC)cc3OC)c3ccccc3C(=O)N2C)cc1 (stereo not drawn) [TCMDC-123596]
% Inhibition: 80.19%

CSC1=NC(=Nc2c(C)cccc2C)C2(CCCCC2)N1c1ccccc1Cl [TCMDC-124143]
% Inhibition: 13.06%

OC(CNCCc1ccccc1)Cn1c2ccc(Cl)cc2c2cc(Cl)ccc21 (stereo not drawn) [TCMDC-124135]
% Inhibition: 17.2%

N=C1C=C(N)C(=O)c2ccccc21 [TCMDC-141992]
% Inhibition: 106.9%

CCCC[C@H](NC(=O)O[C@H](COc1ccc(OCc2ccccc2)cc1)C(C)(C)C)C(=O)C(=O)Nc1ccn[nH]1 [TCMDC-138665]
% Inhibition: 67.01%

CC[C@H]1CN2CC[C@@H]1C[C@H]2[C@H](O)c1cc(-c2ccc(F)cc2)nc2ccc(O)cc12 [TCMDC-141378]
% Inhibition: 55.28%

COc1ccc(CCN(C)CCOc2ccc(NC(=O)c3cccc4c(=O)c5cc(SC)ccc5[nH]c34)cc2)cc1OC [TCMDC-131958]
% Inhibition: 53.19%

CCc1c(C)nc(-n2nc(C)cc2NC(=O)CC(c2ccccc2)c2ccccc2)[nH]c1=O [TCMDC-124933]
% Inhibition: -29.94%

Cc1ccc2nc(C)cc(NN=Cc3ccccc3F)c2c1 [TCMDC-142065]
% Inhibition: 60.82%

O=C(c1ccc(Cl)cc1)N1CCCC(C(=O)N(Cc2nnc(-c3ccccc3Cl)o2)C2CC2)C1 (stereo not drawn) [TCMDC-125331]
% Inhibition: -2.423%

CC(C)c1ccc(NC(=O)c2ccc(C(=O)NCC3CCN(CC4CCCCC4)CC3)cc2)cc1 [TCMDC-136753]
% Inhibition: 4%

Oc1cccc(Nc2ccnc3cc(-c4cc5ccccc5o4)ccc23)c1 [TCMDC-138287]
% Inhibition: -55.42%

CCCCCN1CCCN(Cc2cccc(NC(=O)c3ccc4ccccc4c3)c2)CC1 [TCMDC-141854]
% Inhibition: -83.26%

COc1ccc2cc(C=NNc3nc4ccccc4[nH]3)c(Cl)nc2c1 [TCMDC-124889]
% Inhibition: -71.34%

Cc1ccc(Nc2nc3cc(Nc4ccnc(Nc5ccc(CS(C)(=O)=O)cc5)n4)ccc3o2)cc1 [TCMDC-141799]
% Inhibition: 11.69%

CC(=O)Nc1ncc(C(=O)Nc2ccc(-c3cccc(-c4nc5ccc(F)cc5[nH]4)c3)cc2)s1 [TCMDC-136912]
% Inhibition: 21.3%

Cc1cc2nc(-c3ccc(/C=C/C(=O)NC4CCCCC4)cc3)[nH]c2cc1C [TCMDC-140435]
% Inhibition: -5.542%

COc1ccc(NC(=O)/C=C/c2ccccc2Cl)cc1OCCN1CCC(O)(c2ccc(Cl)c(C(F)(F)F)c2)CC1 [TCMDC-140918]
% Inhibition: -10.77%

COc1ccc(C(=O)Cn2nc(-c3ccc(Cl)cc3)ccc2=O)c(OC)c1 [TCMDC-135946]
% Inhibition: -6.888%

Cc1ccc(NC(C)C(=O)Nc2ccccc2)cc1S(=O)(=O)N1CCCCCC1 (stereo not drawn) [TCMDC-124868]
% Inhibition: -63.29%

N#Cc1cccc(C(=O)Nc2ccc(-c3cccc(CN4CCC(O)CC4)c3)cc2)c1 [TCMDC-132670]
% Inhibition: -58.6%

CO/C(=C\C=C\c1cc2cc(Cl)c(Cl)cc2[nH]1)C(=O)NCCCN1CCCC[C@H]1C [TCMDC-139058]
% Inhibition: 98.53%

O=C(/C=C/c1ccc(Cl)c(Cl)c1)NCCCCCN1CCCN(C(=O)Nc2ccc(OC(F)F)cc2)CC1 [TCMDC-135756]
% Inhibition: -55.78%

CN(C)c1cccc(NC(=O)NC2N=C(c3ccccc3)c3ccccc3N(CC(=O)N(C)c3ccccc3)C2=O)c1 (stereo not drawn) [TCMDC-131985]
% Inhibition: 33.13%
